Measurements taken from the supplement of paper PMC6555819.

What was measured:
Assay in all cases: PBM binding z-score (relative to random genomic background probes); higher = stronger binding; sequences stand for … in GC…GCGATTGACAGCGTAGAATGAAGG
[1] = test system: FXR:RXRa (NR concentration 270 nM, RXRa partner concentration 90 nM)
Outline: (§1)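 Antibodies against each partner of ligand-free nuclear receptor dimers (one per run) detected binding on custom Agilent 4×180K protein-binding microarrays after 1 h incubation. The double-stranded probes had 34-nt variable regions carrying direct-repeat seeds, single-nucleotide variants, half-site ablations and random human genomic background sequences. Binding z-scores, from regression-normalized fluorescence, use the random background probes as reference.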

[2] = test system: LXRa:RXRa (NR concentration 270 nM, RXRa partner concentration 90 nM)
Outline: as §1

[3] = test system: LXRa homodimer (NR concentration 270 nM)
Outline: as §1

[4] = test system: LXRb:RXRa (NR concentration 270 nM, RXRa partner concentration 90 nM)
Outline: as §1

[5] = test system: LXRb homodimer (NR concentration 270 nM)
Outline: as §1

[6] = test system: PPARa:RXRa (NR concentration 270 nM, RXRa partner concentration 90 nM)
Outline: as §1

[7] = test system: PPARg:RXRa (NR concentration 180 nM, RXRa partner concentration 90 nM)
Outline: as §1

[8] = test system: PPARg:RXRa 270nM:90nM, anti-RXR (NR concentration 270 nM, RXRa partner concentration 90 nM)
Outline: as §1

[9] = test system: PPARg:RXRa 30nM:10nM, anti-RXR (NR concentration 30 nM, RXRa partner concentration 10 nM)
Outline: as §1

[10] = test system: PPARg:RXRa 90nM:30nM, anti-RXR (NR concentration 90 nM, RXRa partner concentration 30 nM)
Outline: as §1

[11] = test system: PPARg:RXRa DBDmut IVT, anti-RXR (DBD mutation: RXRa K156A/R161A, NR concentration 270 nM, RXRa partner concentration 90 nM)
Outline: as §1

[12] = test system: PPARg:RXRa IVT, anti-PPARg (NR concentration 270 nM, RXRa partner concentration 90 nM)
Outline: as §1

[13] = test system: PPARg DBDmut IVT, anti-PPARg (DBD mutation: PPARg1 K132A/R137A, NR concentration 270 nM)
Outline: as §1

[14] = test system: PPARg homodimer (NR concentration 180 nM)
Outline: as §1

[15] = test system: PXR:RXRa (NR concentration 270 nM, RXRa partner concentration 90 nM)
Outline: as §1

[16] = test system: PXR homodimer (NR concentration 270 nM)
Outline: as §1

[17] = test system: RARa:RXR (NR concentration 270 nM, RXRa partner concentration 90 nM)
Outline: as §1

[18] = test system: RARa homodimer (NR concentration 270 nM)
Outline: as §1

[19] = test system: RARb:RXRa (NR concentration 270 nM, RXRa partner concentration 90 nM)
Outline: as §1

[20] = test system: PPARg DBDmut:RXRa IVT, anti-PPARg (DBD mutation: PPARg1 K132A/R137A, NR concentration 270 nM, RXRa partner concentration 90 nM)
Outline: as §1

| Sequence | PBM binding z-score [1] | PBM binding z-score [2] | PBM binding z-score [3] | PBM binding z-score [4] | PBM binding z-score [5] | PBM binding z-score [6] | PBM binding z-score [7] | PBM binding z-score [8] | PBM binding z-score [9] | PBM binding z-score [10] | PBM binding z-score [11] | PBM binding z-score [12] | PBM binding z-score [13] | PBM binding z-score [14] | PBM binding z-score [15] | PBM binding z-score [16] | PBM binding z-score [17] | PBM binding z-score [18] | PBM binding z-score [19] | PBM binding z-score [20] |
| --- | --- | --- | --- | --- | --- | --- | --- | --- | --- | --- | --- | --- | --- | --- | --- | --- | --- | --- | --- | --- |
| CGAACTACGTCACCAGGACAGTGAAGAGGTTGGA | -0.0876 | -0.2 | -0.121 | -0.435 | -0.676 | -0.258 | 0.527 | -0.464 | 0.0797 | -0.46 | 0.112 | 0.232 | -0.216 | 0.245 | -0.245 | -0.301 | 0.0876 | -0.285 | -0.125 | – |
| CGAACTAGGTCACCAGTACAGTGAAGAGGTTGGA | 3.77 | 2.35 | 0.174 | 1.82 | 0.0155 | 4.77 | 8.77 | 7.17 | 5.27 | 6.88 | 8.41 | 8.76 | 1.75 | 2.54 | 1.59 | -0.139 | 2.65 | 0.527 | 3.98 | – |
| CGAACTAGGTCACCAGGACAGTGACGAGGTTGGA | 4.27 | 2.44 | -0.221 | 1.53 | -0.75 | 5.17 | 8.62 | 6.98 | 4.41 | 6.34 | 8.26 | 8.82 | 1.73 | 1.63 | 1.66 | -0.0254 | 2.69 | 0.339 | 4.38 | – |
| CGAACTAGGTCACCAGGACACTGAAGAGGTTGGA | 3.92 | 2.61 | 0.155 | 1.95 | -0.211 | 5.31 | 8.46 | 7.07 | 4.81 | 6.92 | 8.03 | 8.93 | 1.04 | 1.58 | 2.02 | 0.353 | 2.73 | 0.625 | 4.22 | – |
| ATATGTAGGTTAAGGGTCATGCAGGTTGGTTCGC | 4.83 | 4.77 | 2.17 | 4.13 | 1.3 | 6.71 | – | 10.2 | 10.9 | 11.9 | 7.69 | 7.88 | 2.56 | 5.05 | 5.37 | 2.16 | 6.47 | 2.37 | 3.73 | 4.88 |
| ATAAGTAGGTTAGGGTCATTCAGAAAGTAGGGAA | 4.83 | 4.27 | 1.68 | 4.53 | 2.04 | 5.65 | 8.07 | 7.06 | 4.72 | 7 | 6.82 | 6.77 | 2.11 | 3.79 | 4.78 | 3.26 | 5.36 | 2.72 | 3.63 | – |
| CGAACTAGGTCACCAGGACCGTGAAGAGGTTGGA | 3.87 | 2.36 | -0.1 | 1.5 | -0.339 | 4.88 | 8.27 | 6.8 | 4.02 | 6.42 | 8.24 | 8.31 | 0.567 | 1.94 | 1.19 | -0.498 | 2.08 | -0.00105 | 4.08 | – |
| ATATGTAGGTTAGGGTCATTAAGAAAGTAGGGAA | 4.6 | 3.41 | 1.04 | 4.44 | 1.52 | 5.58 | 7.9 | 6.59 | 4.1 | 6.14 | 6.33 | 6.81 | 3.64 | 3.28 | 3.9 | 1.85 | 4.79 | 1.97 | 3.32 | – |
| CAAACTAGGTCAAGGTCAAAGTAGGTTTGTGCCA | 7.18 | 5.78 | 4.55 | 4.82 | 1.64 | 6.41 | – | 8.19 | 6.7 | 8.63 | 8.75 | 8.96 | 3.69 | 5.67 | 5.46 | 2.97 | 5.43 | 2.61 | 5.31 | 4.01 |
| CGAACTAGGTCAAAGGACGGTGAAAGGCGACGTA | 4.04 | 2.51 | -0.304 | 1.41 | -0.584 | 5.34 | 9.5 | 8 | 7.43 | 8.82 | 7.71 | 8.31 | 2.26 | 1.81 | 0.75 | -0.279 | 2.05 | 0.114 | 3.76 | – |
| TTATCAAGGTGAAAGGTCGTTGATGCACGCCTTG | 3.92 | 3.41 | 0.476 | 2.84 | 0.104 | 5.86 | – | 9.22 | 9.21 | 11 | 4.86 | 6.15 | 1.43 | 2.37 | 3.99 | 0.766 | 5.9 | 0.465 | – | 1.25 |
| CGAACTAGGTCACCAGGACAGAGAAGAGGTTGGA | 4.19 | 2.59 | 0.117 | 1.71 | -0.205 | 5.15 | 8.52 | 7.02 | 4.71 | 6.65 | 8.29 | 8.26 | 0.828 | 2.46 | 1.55 | 0.0837 | 2.56 | 0.391 | 4.22 | – |
| GGAACGGGGGCATTCGAGTTGATAGCATGGCGAT | 3.01 | 4.03 | 0.603 | 4.98 | 6.54 | 3.99 | – | 4.08 | 1.54 | 3.65 | 3.24 | 5.37 | 10.9 | 1.37 | 5.15 | 3.02 | 2.94 | 0.259 | 2.9 | 8.85 |
| ATATGTCGGTTAGGGTCATTCAGAAAGTAGGGAA | 4.73 | 3.97 | 1.11 | 4.09 | 2.21 | 4.78 | 3.57 | 3.71 | 1.57 | 3.07 | 2.03 | 3.18 | 2.25 | 3.91 | 4.88 | 2.06 | 5.07 | 1.86 | 3.32 | – |
| CGACCTAGGTCAAAGGACAGTGAAAGGCGACGTA | 5.01 | 3.27 | -0.141 | 2.32 | -0.298 | 4.33 | 5.72 | 5.68 | 3.14 | 4.92 | 3.69 | 4 | -0.949 | 1.74 | 1.42 | -0.567 | 2.9 | -0.132 | 4.05 | – |
